# Experimental data reported in PubChem BioAssay AID2284383 (EPA ToxCast).
# Results filed as inconclusive are left out. The source made the active and inactive calls. Rule for the calls: active = hit-call score of the fitted dose curve at least 0.9, where 1 is the maximum; inconclusive = response in the unintended direction; inactive = score below 0.9.
# Biological target: human Retinoic Acid Receptor gamma (RARg) Agonism, RARG (gene 5916) (UniProt P13631)
# Assay: ERF_TW_NR_COA_hRARG: Eurofins (ERF) Nuclear Receptor (NR) Functional Coactivator Assay for human Retinoic Acid Receptor gamma (RARg) Agonism
# Protocol: ERF_TW_NR_COA_hRARG is a biochemical, single-readout assay that uses extracted gene-proteins in a cell-free assay. Measurements were taken 16 hours after chemical dosing in a 96-well plate. […] It is designed to measure FRET using a type of binding reporter as detected by fluorescence intensity of AM580 with fluorimetry technology.Data from the assay component ERF_TW_NR_COA_hRARG was analyzed at the assay endpoint, ERF_TW_NR_COA_hRARG, in the positive analysis fitting direction relative to DMSO as the negative control and baseline of activity. Using a type of binding reporter, gain-of-signal activity can be used to understand changes in binding as they relate to gene RARG. To generalize the intended target to other relatable targets, this assay endpoint is annotated to the nuclear receptor intended target family, where the subfamily is non-steroidal.
# Human recombinant retinoic acid receptor […] (RARgamma) receptors expressed in bacteria are used. Test compound and/or vehicle is incubated with the 25 nM receptors and binding buffer in modified Tris-HCl buffer pH 7.4 for 16 hours at 4C. Determination of the amount of complex formed is read spectrofluorimetrically (excitation:337 nm, emission:620/665 nm). Test compound-induced increase in fluorescence by 50 percent or more (>/= 50%) relative to the 0.3 uM AM580 response indicates possible RARgamma receptor agonist activity. […]
# human Retinoic Acid Receptor gamma (RARg) Agonism, RARG (gene 5916), sequence (P13631 whole entry, looked up): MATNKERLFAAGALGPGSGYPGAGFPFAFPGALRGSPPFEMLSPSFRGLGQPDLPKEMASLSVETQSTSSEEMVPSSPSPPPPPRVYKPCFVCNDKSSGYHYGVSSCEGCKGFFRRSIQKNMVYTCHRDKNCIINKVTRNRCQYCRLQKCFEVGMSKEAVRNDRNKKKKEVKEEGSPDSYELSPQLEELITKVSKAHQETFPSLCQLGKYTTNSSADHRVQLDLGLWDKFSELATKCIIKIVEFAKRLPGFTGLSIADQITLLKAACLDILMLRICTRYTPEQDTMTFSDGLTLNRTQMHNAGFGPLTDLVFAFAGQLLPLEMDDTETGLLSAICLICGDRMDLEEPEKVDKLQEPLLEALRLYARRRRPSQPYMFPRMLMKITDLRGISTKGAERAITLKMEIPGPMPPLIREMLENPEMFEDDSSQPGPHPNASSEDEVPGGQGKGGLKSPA
compound,measurement,value
C[C@H]1C[C@@H]2[C@H]([C@@H](O)C[C@@]3(C)[C@H]2CC[C@]3(O)C(=O)CO)[C@@]2(C)C=CC(=O)C=C12,outcome,inactive
